According to PubChem BioAssay AID1159580 (chemical genetic matrix, 2015):
Hit rate of the full screen: of about 5,500 compounds, about 2,000 (36%) were called active. Another 18% or so got no clear call; they are omitted. The list shows a part of the results. Values without a mark were called inactive. No stated cut-off is given here; in the data, active means normalized growth mostly below about 0.91 (no sharp cut-off); inconclusive means no clear call, values can overlap the other calls; inactive means mostly above about 0.92.

Assay: chemical genetic growth profiling, strain panel (AID 1159580);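 further: tested at 20 µM; growth read once vehicle control cultures reached saturation at 30 °C; 1 = growth at the plate median or of vehicle wells; lower values mean less growth of the strain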
Settings: growth OD
[1] = S. cerevisiae deletion strains, locus YHR030C, strain SLT2, hits give low values

Compound: CN(C)C=Nc1nc2c(s1)CCc1ccccc1-2
- normalized growth (S. cerevisiae deletion strains, locus YAL013W, strain DEP1, hits give low values): 0.953
- normalized growth (S. cerevisiae deletion strains, locus YBR229C, strain ROT2, hits give low values): 0.975
- normalized growth (S. cerevisiae deletion strains, locus YDL101C, strain DUN1, hits give low values): 0.964
- normalized growth (S. cerevisiae deletion strains, locus YDR150W, strain NUM1, hits give low values): 0.934
- normalized growth (S. cerevisiae deletion strains, locus YEL061C, strain CIN8, hits give low values): 0.878 (active)
- normalized growth (S. cerevisiae deletion strains, locus YGR078C, strain PAC10, hits give low values): 0.989
- normalized growth [1]: 0.477 (active)
- normalized growth (S. cerevisiae deletion strains, locus YHR087W, strain rtc3, hits give low values): 1.01
- normalized growth (S. cerevisiae deletion strains, locus YJL187C, strain SWE1, hits give low values): 0.972
- normalized growth (S. cerevisiae deletion strains, locus YJR043C, strain POL32, hits give low values): 0.994
- normalized growth (S. cerevisiae deletion strains, locus YJR075W, strain HOC1, hits give low values): 0.957
- normalized growth (S. cerevisiae deletion strains, locus YLR039C, strain RIC1, hits give low values): 0.794
- normalized growth (S. cerevisiae deletion strains, locus YLR058C, strain SHM2 (second series), hits give low values): 0.989
- normalized growth (S. cerevisiae deletion strains, locus YLR085C, strain ARP6, hits give low values): 0.622 (active)
- normalized growth (S. cerevisiae deletion strains, locus YLR262C, strain YPT6, hits give low values): 0.811 (active)
- normalized growth (S. cerevisiae deletion strains, locus YML094W, strain GIM5, hits give low values): 0.798 (active)
- normalized growth (S. cerevisiae deletion strains, locus YMR219W, strain ESC1, hits give low values): 0.991
- normalized growth (S. cerevisiae deletion strains, locus YMR263W, strain SAP30, hits give low values): 0.977
- normalized growth (S. cerevisiae deletion strains, locus YNL153C, strain GIM3, hits give low values): 0.968
- normalized growth (S. cerevisiae deletion strains, locus YNL298W, strain CLA4 (second series), hits give low values): 0.825 (active)
- normalized growth (S. cerevisiae deletion strains, locus YNL322C, strain KRE1, hits give low values): 0.994
- normalized growth (S. cerevisiae deletion strains, locus YNR030W, strain Alg12, hits give low values): 0.899
- normalized growth (S. cerevisiae deletion strains, locus YPL055C, strain LGE1, hits give low values): 0.799 (active)
- normalized growth (S. cerevisiae deletion strains, locus YPL241C, strain CIN2, hits give low values): 0.819 (active)
- normalized growth (S. cerevisiae deletion strains, locus YPR135W, strain CTF4, hits give low values): 0.635 (active)
- normalized growth (S. cerevisiae strains, strain wild type, hits give low values): 0.997

Compound: NCC1CCCCC1CC(=O)O (stereo not given)
- normalized growth (S. cerevisiae deletion strains, locus YAL021C, strain ccr4, hits give low values): 1.01
- normalized growth (S. cerevisiae deletion strains, locus YAL026C, strain drs2, hits give low values): 1.02
- normalized growth (S. cerevisiae deletion strains, locus YAL030W, strain snc1, hits give low values): 1.03
- normalized growth (S. cerevisiae deletion strains, locus YBL061C, strain skt5, hits give low values): 1.04
- normalized growth (S. cerevisiae deletion strains, locus YBR009C, strain hhf1, hits give low values): 0.988
- normalized growth (S. cerevisiae deletion strains, locus YBR023C, strain chs3, hits give low values): 1.02
- normalized growth (S. cerevisiae deletion strains, locus YBR171W, strain sec66, hits give low values): 1.03
- normalized growth (S. cerevisiae deletion strains, locus YBR231C, strain swc5, hits give low values): 1.01
- normalized growth (S. cerevisiae deletion strains, locus YBR279W, strain paf1, hits give low values): 1.03
- normalized growth (S. cerevisiae deletion strains, locus YCL011C, strain gbp2, hits give low values): 1.02
- normalized growth (S. cerevisiae deletion strains, locus YCL016C, strain dcc1, hits give low values): 1
- normalized growth (S. cerevisiae deletion strains, locus YCL061C, strain MRC1, hits give low values): 1.04
- normalized growth (S. cerevisiae deletion strains, locus YCL069W, strain vba3, hits give low values): 1.02
- normalized growth (S. cerevisiae deletion strains, locus YCR088W, strain abp1, hits give low values): 1.04
- normalized growth (S. cerevisiae deletion strains, locus YDL005C, strain med2, hits give low values): 1.02
- normalized growth (S. cerevisiae deletion strains, locus YDL040C, strain nat1, hits give low values): 1.02
- normalized growth (S. cerevisiae deletion strains, locus YDR001C, strain nth1, hits give low values): 1.02
- normalized growth (S. cerevisiae deletion strains, locus YDR069C, strain doa4, hits give low values): 1.05
- normalized growth (S. cerevisiae deletion strains, locus YDR137W, strain rgp1, hits give low values): 1.03
- normalized growth (S. cerevisiae deletion strains, locus YDR159W, strain sac3, hits give low values): 0.98
- normalized growth (S. cerevisiae deletion strains, locus YDR195W, strain ref2): 0.989
- normalized growth (S. cerevisiae deletion strains, locus YDR297W, strain sur2, hits give low values): 1.05
- normalized growth (S. cerevisiae deletion strains, locus YDR334W, strain swr1, hits give low values): 1.02
- normalized growth (S. cerevisiae deletion strains, locus YDR335W, strain msn5, hits give low values): 1.03
- normalized growth (S. cerevisiae deletion strains, locus YDR392W, strain spt3, hits give low values): 0.95
- normalized growth (S. cerevisiae deletion strains, locus YEL003W, strain gim4, hits give low values): 1.03
- normalized growth (S. cerevisiae deletion strains, locus YEL037C, strain rad23, hits give low values): 1.02
- normalized growth (S. cerevisiae deletion strains, locus YEL061C, strain CIN8 (second series), hits give low values): 1.02
- normalized growth (S. cerevisiae deletion strains, locus YER015W, strain faa2, hits give low values): 1.03
- normalized growth (S. cerevisiae deletion strains, locus YER016W, strain bim1, hits give low values): 1
- normalized growth (S. cerevisiae deletion strains, locus YER111C, strain swi4, hits give low values): 1.01
- normalized growth (S. cerevisiae deletion strains, locus YER155C, strain BEM2 (second series), hits give low values): 1.07
- normalized growth (S. cerevisiae deletion strains, locus YFR010W, strain ubp6, hits give low values): 1.02
- normalized growth (S. cerevisiae deletion strains, locus YGL167C, strain pmr1, hits give low values): 1.03
- normalized growth (S. cerevisiae deletion strains, locus YGL173C, strain kem1, hits give low values): 1.04
- normalized growth (S. cerevisiae deletion strains, locus YGL227W, strain vid30, hits give low values): 1.03
- normalized growth (S. cerevisiae deletion strains, locus YGL240W, strain doc1, hits give low values): 1.04
- normalized growth (S. cerevisiae deletion strains, locus YGL253W, strain hxk2, hits give low values): 1.03
- normalized growth (S. cerevisiae deletion strains, locus YHR013C, strain ard1, hits give low values): 1.02
- normalized growth (S. cerevisiae deletion strains, locus YHR027C, strain rpn1, hits give low values): 1.01
- normalized growth [1]: 0.999
- normalized growth (S. cerevisiae deletion strains, locus YHR079C, strain IRE1, hits give low values): 0.997
- normalized growth (S. cerevisiae deletion strains, locus YHR142W, strain chs7, hits give low values): 1.03
- normalized growth (S. cerevisiae deletion strains, locus YJL092W, strain hpr5, hits give low values): 1.03
- normalized growth (S. cerevisiae deletion strains, locus YJL095W, strain BCK1 (second series), hits give low values): 1.02
- normalized growth (S. cerevisiae deletion strains, locus YJL095W, strain BCK1, hits give low values): 0.988
- normalized growth (S. cerevisiae deletion strains, locus YJL115W, strain asf1, hits give low values): 1.03
- normalized growth (S. cerevisiae deletion strains, locus YJL129C, strain trk1, hits give low values): 1.04
- normalized growth (S. cerevisiae deletion strains, locus YJL154C, strain vps35, hits give low values): 1.01
- normalized growth (S. cerevisiae deletion strains, locus YJL164C, strain tpk1, hits give low values): 1.01
- normalized growth (S. cerevisiae deletion strains, locus YJL166W, strain qcr8, hits give low values): 1.05
- normalized growth (S. cerevisiae deletion strains, locus YJR066W, strain TOR1, hits give low values): 0.941
- normalized growth (S. cerevisiae deletion strains, locus YKL160W, strain elf1, hits give low values): 1.04
- normalized growth (S. cerevisiae deletion strains, locus YKR026C, strain gcn3, hits give low values): 1.02
- normalized growth (S. cerevisiae deletion strains, locus YKR091W, strain srl3, hits give low values): 1.02
- normalized growth (S. cerevisiae deletion strains, locus YLL001W, strain dnm1, hits give low values): 1.04
- normalized growth (S. cerevisiae deletion strains, locus YLL026W, hits give low values): 1.01
- normalized growth (S. cerevisiae deletion strains, locus YLL041C, strain sdh2, hits give low values): 1.02
- normalized growth (S. cerevisiae deletion strains, locus YLR027C, strain aat2, hits give low values): 1.04
- normalized growth (S. cerevisiae deletion strains, locus YLR113W, strain HOG1, hits give low values): 0.959
- normalized growth (S. cerevisiae deletion strains, locus YLR221C, strain rsa3, hits give low values): 1
- normalized growth (S. cerevisiae deletion strains, locus YLR258W, strain gsy2, hits give low values): 1.02
- normalized growth (S. cerevisiae deletion strains, locus YLR262C, strain YPT6 (second series), hits give low values): 1.04
- normalized growth (S. cerevisiae deletion strains, locus YLR320W, strain mms22, hits give low values): 1
- normalized growth (S. cerevisiae deletion strains, locus YLR342W, strain FKS1, hits give low values): 1.04
- normalized growth (S. cerevisiae deletion strains, locus YLR357W, strain rsc2, hits give low values): 1.04
- normalized growth (S. cerevisiae deletion strains, locus YLR370C, strain arc18, hits give low values): 1.03
- normalized growth (S. cerevisiae deletion strains, locus YLR384C, strain iki3, hits give low values): 1.02
- normalized growth (S. cerevisiae deletion strains, locus YML120C, strain ndi1, hits give low values): 1.03
- normalized growth (S. cerevisiae deletion strains, locus YMR058W, strain fet3, hits give low values): 1.04
- normalized growth (S. cerevisiae deletion strains, locus YMR125W, strain sto1, hits give low values): 0.985
- normalized growth (S. cerevisiae deletion strains, locus YMR129W, hits give low values): 1.02
- normalized growth (S. cerevisiae deletion strains, locus YMR205C, strain PFK2, hits give low values): 1.04
- normalized growth (S. cerevisiae deletion strains, locus YMR231W, strain pep5, hits give low values): 1.02
- normalized growth (S. cerevisiae deletion strains, locus YNL071W, strain lat1, hits give low values): 1.01
- normalized growth (S. cerevisiae deletion strains, locus YNL183C, strain NPR1, hits give low values): 0.912
- normalized growth (S. cerevisiae deletion strains, locus YNL209W, strain ssb2, hits give low values): 1.03
- normalized growth (S. cerevisiae deletion strains, locus YNL248C, strain rpa49, hits give low values): 1.01
- normalized growth (S. cerevisiae deletion strains, locus YNL322C, strain KRE1 (second series), hits give low values): 1.02
- normalized growth (S. cerevisiae deletion strains, locus YNR049C, strain mso1, hits give low values): 1.02
- normalized growth (S. cerevisiae deletion strains, locus YOR001W, strain rrp6, hits give low values): 1.04
- normalized growth (S. cerevisiae deletion strains, locus YOR070C, strain gyp1, hits give low values): 1.02
- normalized growth (S. cerevisiae deletion strains, locus YOR080W, strain dia2, hits give low values): 1.04
- normalized growth (S. cerevisiae deletion strains, locus YOR083W, strain WHI5, hits give low values): 1.01
- normalized growth (S. cerevisiae deletion strains, locus YOR106W, strain vam3, hits give low values): 1.06
- normalized growth (S. cerevisiae deletion strains, locus YOR231W, strain MKK1, hits give low values): 0.992
- normalized growth (S. cerevisiae deletion strains, locus YOR265W, strain rbl2, hits give low values): 1.03
- normalized growth (S. cerevisiae deletion strains, locus YOR270C, strain vph1, hits give low values): 1.04
- normalized growth (S. cerevisiae deletion strains, locus YOR290C, strain snf2, hits give low values): 1
- normalized growth (S. cerevisiae deletion strains, locus YPL051W, strain arl3, hits give low values): 1.03
- normalized growth (S. cerevisiae deletion strains, locus YPL078C, strain atp4, hits give low values): 1.05
- normalized growth (S. cerevisiae deletion strains, locus YPL106C, strain sse1, hits give low values): 1
- normalized growth (S. cerevisiae deletion strains, locus YPL240C, strain hsp82, hits give low values): 1.02
- normalized growth (S. cerevisiae deletion strains, locus YPL256C, strain CLN2, hits give low values): 0.961
